The panel holds about 79,000 compounds, 15% with a hit somewhere; the sample as a whole holds those more often. Activity calls are given as the source filed them. No stated cut-off is given here; in the data, active means growth inhibition above about 70%; inactive means the rest.

Drawing on PubChem BioAssay (NCI), this text covers growth inhibition for eight compounds.

A short description of this assay: NCI Yeast Anticancer Drug Screen. Data for the rad50EPP+ strain (AID 151).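 Further: 0% = growth of vehicle-treated control cultures.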 Conditions: S. cerevisiae rad50 mutant strain, active compounds read high. On the procedure: Growth inhibition of yeast strains with defined genetic alterations is measured as a screen for potential anti-cancer activity. Selected strains with alterations in DNA damage repair or cell cycle control were exposed to compounds and growth inhibition was measured relative to vehicle treated controls. The strain used in this assay is rad50EPP+

In the case of `O=C1c2ccccc2C(=O)C1C(c1ccc(F)cc1)C1C(=O)c2ccccc2C1=O`, the growth inhibition is -8% (inactive) (at 1.2 µM); 8% (inactive) (at 3.7 µM); 21% (inactive) (at 11.0 µM); 61% (inactive) (at 33.0 µM); 75% (active) (at 100.0 µM).

In the case of `CCCCCCCCCCCCCCCCCN`, the growth inhibition by setting is: (at 1.2 µM) -14% (inactive); (at 3.7 µM) 11% (inactive); (at 11.0 µM) 82% (active); (at 33.0 µM) 97% (active); (at 100.0 µM) 96% (active).

As to `Cc1cnccc1N=Nc1ccc(N(C)C)cc1`, the growth inhibition was 2% (inactive) (at 1.2 µM); 3% (inactive) (at 3.7 µM); 7% (inactive) (at 11.0 µM); 43% (inactive) (at 33.0 µM); 90% (active) (at 100.0 µM).

Regarding `Cc1cc(NCCCN(C)C)c2ccc3c(ccc4c(NCCCN(C)C)cc(C)nc43)c2n1`, the growth inhibition reads like this: (at 1.2 µM) 6% (inactive); (at 3.7 µM) 6% (inactive); (at 11.0 µM) 11% (inactive); (at 33.0 µM) -26% (inactive); (at 100.0 µM) 22% (inactive).

Take `COc1ccc(/C(=N/O)c2ccccc2C2=Nc3ccccc3C(NCc3ccccc3)O2)cc1C` (stereo not given): the growth inhibition by setting is: (at 1.2 µM) 3% (inactive); (at 3.7 µM) 1% (inactive); (at 11.0 µM) 15% (inactive); (at 33.0 µM) 49% (inactive); (at 100.0 µM) 82% (active).

Consider `O=C(CCC(=O)c1ccc(O)cc1)Oc1ccc(O)cc1`, for which the growth inhibition reads like this: (at 1.2 µM) 5% (inactive); (at 3.7 µM) 9% (inactive); (at 11.0 µM) 15% (inactive); (at 33.0 µM) 17% (inactive); (at 100.0 µM) 24% (inactive).

Take `OC1C#CCSCC#C/C=C\1` (stereo not given): the growth inhibition by setting is: (at 1.2 µM) -22% (inactive); (at 3.7 µM) 15% (inactive); (at 11.0 µM) 13% (inactive); (at 33.0 µM) 23% (inactive); (at 100.0 µM) 86% (active).

In the case of `[O-]c1c2cc(-[n+]3c(-c4ccccc4)cc(-c4ccccc4)cc3-c3ccccc3)cc1COCCOCCOCCOCCOC2`, the growth inhibition by setting is: (at 1.2 µM) -1% (inactive); (at 3.7 µM) 0% (inactive); (at 11.0 µM) 5% (inactive); (at 33.0 µM) 31% (inactive); (at 100.0 µM) 66% (inactive).
